Drawing on PubChem BioAssay (Tox21), this text covers outcome, Potency and max activation for seven compounds.

For assay [1], the target named is Thyrotropin-releasing hormone receptor (Homo sapiens) (UniProt P34981). Nature of the assay: qHTS assay to identify small molecule agonists of the thyrotropin-releasing hormone receptor (TRHR) signaling pathway (AID 1346891; calls by dose curve;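 further: HEK293 cells expressing TRHR with calcium dye readout; series mostly up to about 58 µM; on the % scale 0 is the no-effect control and ±100 the full control effect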). The method, boiled down:
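HEK293/TRHR cells, 1500 per well, 18 h 37 °C; Ca dye 2 h 37 °C; pin-tool compound addition (agonist mode); kinetic fluorescence 3 min, 1 s reads; 15 concentrations, triplicate.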
A general note: In qHTS, concentration-response curves come from the screen itself.

A short description of assay [2]: Human pregnane X receptor (PXR) small molecule agonists, qHTS cell viability counter screen (AID 1346977). Further: on the % scale 0 is the no-effect control and ±100 the full control effect; nearly all actives have a fitted effect of over 50% in size. The procedure, abridged:
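Fluorescence read-out (CellTiter-Fluor) of viability in PXR-Luc HepG2 cells, multiplexed with the luciferase agonist read. Compounds in DMSO added after 5hr plating; 24hr total exposure at 37C, 5% CO2.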

A short description of assay [3]: Caspase-3/7 induction in HepG2 cells by small molecules, qHTS assay (AID 1346978). Further: on the % scale 0 is the no-effect control and ±100 the full control effect; nearly all actives have a fitted effect of over 15% in size. The method, boiled down:
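Wild-type HepG2 cells, 2,000/well, settled 5 hr at 37 C and 5% CO2, then compound-treated for 17 hr; caspase-3/7 activity read by luminescent Caspase-Glo 3/7 after 30 min at room temperature.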

A short description of assay [4]: Caspase-3/7 induction in CHO-K1 cells by small molecules, qHTS cell viability counter screen (AID 1346979). Further: on the % scale 0 is the no-effect control and ±100 the full control effect; nearly all actives have a fitted effect of over 35% in size. The method, boiled down: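 CHO-K1 wt, 1,500 cells/well; 5hr pre-incubation 37C/5% CO2; compound pin transfer (DMSO); 16hr exposure; CellTiter-Fluor added, 1hr, fluorescence read.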
The nature of assay [5]: Caspase-3/7 induction in HepG2 cells by small molecules, qHTS cell viability counter screen (AID 1346981). Further: series mostly up to about 92 µM; on the % scale 0 is the no-effect control and ±100 the full control effect; nearly all actives have a fitted effect of over 30% in size. The procedure, abridged:
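Fluorescence read-out of live-cell protease activity (CellTiter-Fluor) after 1 hr with reagent. This was measured in the same wells as the caspase-3/7 luminescence, on HepG2 cells exposed to DMSO-dissolved compounds for 16 hr at 37 C.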

Assay [6] concerns the target Nuclear receptor subfamily 1 group I member 2 (Homo sapiens) (UniProt O75469). The assay can be described thus: Human pregnane X receptor (PXR) small molecule agonists, qHTS assay (AID 1346982). Further: on the % scale 0 is the no-effect control and ±100 the full control effect; nearly all actives have a fitted effect of over 35% in size. The procedure, abridged:
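HepG2 PXR-Luc reporter line, 5% charcoal-stripped FBS; 5 hr pre-incubation, compound (DMSO) 24 hr at 37 C/5% CO2; ONE-Glo 30 min RT; luminescence read-out.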

The target in assay [7] is Acetylcholinesterase (Homo sapiens) (UniProt P22303). Nature of the assay: Acetylcholinesterase (AChE) small molecule antagonists: colormetric cell-based qHTS assay (AID 1347395; calls by dose curve; further: nearly all actives have a fitted effect of over 30% in size; further: potency means the concentration at half of the fitted maximal effect). The method, boiled down: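 SH-SY5Y cells; cpd 30 min 37 C; + DTNB/acetylthiocholine, 90 min 37 C; colorimetric thiocholine read; qHTS.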
Assay [8] shares this target. The assay can be described thus: Acetylcholinesterase (AChE) small molecule antagonists: fluorescence cell-based qHTS assay (AID 1347398; calls by dose curve; further: nearly all actives have a fitted effect of over 50% in size; further: potency means the concentration at half of the fitted maximal effect). To be noted: Potency: AChE activity; outcome: AChE activity. The procedure, abridged: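 SH-SY5Y, 2,000 cells/well, attached overnight; cmpd 30 min 37 C; acetylthiocholine/Thiolite Green cocktail 40 min RT; fluorescence Ex/Em 490/520 nm.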

Assay [9] shares this target. Nature of the assay: Acetylcholinesterase (AChE) small molecule antagonists: enzyme-based qHTS assay with human liver microsomes (AID 1347399; calls by dose curve; further: nearly all actives have a fitted effect of over 60% in size; further: potency means the concentration at half of the fitted maximal effect). Particulars: Potency: qHTS inhibition; outcome: qHTS inhibition. The procedure, abridged:
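Recombinant human AChE (50 mU/mL in the enzyme mix) and human liver microsomes (0.25 mg/mL final) were preincubated with compound and NADPH (0.25 mg/mL final) for 30 min at 37 C. Acetylthiocholine/DTNB was then added; thiocholine was read colorimetrically after 10 min at room temperature.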

In assay [10] the target is Cytochrome P450 2C19 (Homo sapiens) (UniProt P33261). Nature of the assay: Cytochrome P450 Family 2 Subfamily C Member 19 (CYP2C19) small molecule antagonists: luciferase reporter qHTS assay (AID 1671197). Further: nearly all actives have a fitted effect of over 65% in size. Further: potency means the concentration at half of the fitted maximal effect. The procedure, abridged:
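Enzyme-substrate mix with proluciferin substrate (P450-Glo CYP2C19 system) preincubated with compounds 10 min at room temperature; NADPH regeneration solution added, 37C for 1 h; detection reagent stops reaction, luminescence read after 20 min. Ketoconazole positive control.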
On the technique in general: Reporter assays use an easily measured gene product as a stand-in for the process of interest.

The target in assay [11] is Cytochrome P450 2C9 (Homo sapiens) (UniProt P11712). The assay can be described thus: Cytochrome P450 Family 2 Subfamily C Member 9 (CYP2C9) small molecule antagonists: luciferase reporter qHTS assay (AID 1671198). Further: nearly all actives have a fitted effect of over 50% in size. Further: potency means the concentration at half of the fitted maximal effect. The method, boiled down:
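P450-Glo proluciferin substrate with CYP2C9 enzyme; 10 min RT preincubation, then NADPH regeneration 1 h at 37C; luciferin detection reagent 20 min RT, luminescence in relative luminescence units.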

Assay [12] has as its target Cytochrome P450 1A2 (Homo sapiens) (UniProt P05177). The assay can be described thus: Cytochrome P450 Family 1 Subfamily A Member 2 (CYP1A2) small molecule antagonists: luciferase reporter qHTS assay (AID 1671199). Further: series mostly up to about 120 µM; on the % scale 0 is the no-effect control and ±100 the full control effect; nearly all actives have a fitted effect of over 50% in size. The method, boiled down:
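Luminescence readout (relative luminescence units) after luciferin detection reagent, 20 min RT. Preceded by 1 h room-temperature CYP1A2 reaction with NADPH regeneration solution following 10 min compound preincubation with enzyme and proluciferin substrate. Furafylline positive control.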

The target of assay [13] is Voltage-gated inwardly rectifying potassium channel KCNH2 (Homo sapiens) (UniProt Q12809). The assay can be described thus: Human Ether-a-go-go-Related Gene (hERG) channel small molecule antagonists: fluorescence cell-based qHTS assay (AID 1671200). The procedure, abridged: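 Read-out: thallium influx as a surrogate for potassium, tracked as fluorescence (480 nm ex/540 nm em) every second for 2 min after Stimulus Buffer addition in dye-loaded hERG-U2OS cells.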
A general note: hERG is a cardiac potassium channel; its block is linked to QT prolongation.

Assay [14] deals with Cytochrome P450 3A4 (Homo sapiens) (UniProt P08684). The assay can be described thus: Cytochrome P450 Family 3 Subfamily A Member 4 (CYP3A4) small molecule antagonists: luciferase reporter qHTS assay (AID 1671201). The method, boiled down:
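Luminescent readout (RLU) proportional to CYP3A4 activity, from luciferin generated off a proluciferin substrate. Enzyme–substrate mix plus compound 10 min at room temp, NADPH regeneration 1 h, detection reagent 20 min.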

A short description of assay [15]: Caspase-3/7 induction in CHO-K1 cells by small molecules, qHTS assay (AID 1346980). Further: on the % scale 0 is the no-effect control and ±100 the full control effect; nearly all actives have a fitted effect of over 15% in size. The procedure, abridged:
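Wild-type CHO-K1 cells exposed to compounds for 17hr at 37 C, 5% CO2. Caspase-3/7 activity then measured by Caspase-Glo 3/7 luminescence after 30min at room temperature.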

Assay [16] concerns the target Acetylcholinesterase (Homo sapiens) (UniProt P22303). The assay can be described thus: Acetylcholinesterase (AChE) small molecule antagonists: enzyme-based qHTS assay (AID 1347397; calls by dose curve; further: nearly all actives have a fitted effect of over 55% in size; further: potency means the concentration at half of the fitted maximal effect). Particulars: Potency: AChE enzyme activity inhibition; outcome: AChE enzyme activity inhibition. The procedure, abridged: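 Colorimetric DTNB read-out of thiocholine released from acetylthiocholine by recombinant human AChE (50 mU/mL as dispensed). Compounds were preincubated 30 min at RT before substrate/DTNB addition, with a 10 min RT reaction.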

In assay [17] the target is Cytochrome P450 2D6 (Homo sapiens) (UniProt P10635). The assay can be described thus: Cytochrome P450 Family 2 Subfamily D Member 6 (CYP2D6) small molecule antagonists: luciferase reporter qHTS assay (AID 1671196). Further: nearly all actives have a fitted effect of over 50% in size. Further: potency means the concentration at half of the fitted maximal effect. The method, boiled down: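 Luminogenic proluciferin substrate, CYP2D6 enzyme; 10 min RT preincubation with compound, NADPH regeneration system added, 1 h RT. Stop/detection reagent, 20 min RT, luminescence read (RLU). Signal proportional to CYP activity.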

The target in assay [18] is Nuclear receptor subfamily 1 group I member 2 (Rattus norvegicus) (UniProt Q9R1A7). The assay can be described thus: Rat pregnane X receptor (rPXR) activation by small molecules, qHTS assay (AID 1346983). Further: on the % scale 0 is the no-effect control and ±100 the full control effect; nearly all actives have a fitted effect of over 20% in size. Particulars: rPXR luciferase reporter cells, One-Glo luminescence, 24 h; active compounds read high. The procedure, abridged:
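Cell-based rPXR activation assay: rPXR cells, 2,000 per well, rested 5hr at 37 C, then exposed to compounds in DMSO for 24 hr at 37 C. Luciferase activity read by One-Glo luminescence after 30 min at room temperature.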

The target of assay [19] is Nuclear receptor subfamily 1 group I member 2 (Homo sapiens) (UniProt O75469). Nature of the assay: Human pregnane X receptor (PXR) activation by small molecules, qHTS assay (AID 1346985). Further: on the % scale 0 is the no-effect control and ±100 the full control effect; nearly all actives have a fitted effect of over 40% in size. The method, boiled down:
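DPX-2 cells (HepG2 co-transfected with a PXR response element and a CYP3A4-promoter luciferase construct) were seeded at 2,000 per well, rested 5 hr at 37C, then exposed to DMSO-dissolved compounds for 24 hr. Activation was read as luciferase luminescence.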

For assay [20] the target is unchanged. Nature of the assay: CYP3A4 induction through human pregnane X receptor (PXR) by small molecules, qHTS assay (AID 1346984). Further: potency means the concentration at half of the fitted maximal effect; nearly all actives have a fitted effect of over 40% in size. The procedure, abridged:
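HepG2-derived DPX-2 line carrying PXR plus a CYP3A4-promoter luciferase reporter; cells plated 5 hr, compound-exposed 24 hr at 37C. CYP3A4 activity probed with 3uM (final) Luciferin-IPA for 3hr, then luciferase read after One-Glo.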

Values without a mark were called inactive. Inconclusive results are not listed. Active and inactive are the calls of the source. Unless noted, the call rests on the fitted dose curve; in most records, active means well fitted curve in the direction sought with a large enough effect in the repeat runs; inconclusive means weak or mixed curves; inactive means no such curve, though single readings can be large; an effect the other way counts as inactive or inconclusive.

Chain of Cytochrome P450 2C19 (Homo sapiens) (P33261 whole entry, looked up): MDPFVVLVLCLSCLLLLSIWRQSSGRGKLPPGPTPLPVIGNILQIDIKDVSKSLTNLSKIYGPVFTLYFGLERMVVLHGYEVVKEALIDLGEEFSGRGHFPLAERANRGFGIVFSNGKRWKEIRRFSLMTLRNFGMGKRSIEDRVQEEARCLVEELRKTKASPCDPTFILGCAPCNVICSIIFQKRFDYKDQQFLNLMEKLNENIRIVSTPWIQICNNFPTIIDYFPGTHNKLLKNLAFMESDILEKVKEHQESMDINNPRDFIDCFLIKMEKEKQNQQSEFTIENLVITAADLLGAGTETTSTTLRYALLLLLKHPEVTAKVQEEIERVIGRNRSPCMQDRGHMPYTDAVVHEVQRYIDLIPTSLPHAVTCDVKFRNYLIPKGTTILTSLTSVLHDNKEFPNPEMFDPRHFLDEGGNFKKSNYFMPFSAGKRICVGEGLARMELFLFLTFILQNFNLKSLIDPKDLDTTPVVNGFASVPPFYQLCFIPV
Chain of Acetylcholinesterase (Homo sapiens) (P22303 whole entry, looked up): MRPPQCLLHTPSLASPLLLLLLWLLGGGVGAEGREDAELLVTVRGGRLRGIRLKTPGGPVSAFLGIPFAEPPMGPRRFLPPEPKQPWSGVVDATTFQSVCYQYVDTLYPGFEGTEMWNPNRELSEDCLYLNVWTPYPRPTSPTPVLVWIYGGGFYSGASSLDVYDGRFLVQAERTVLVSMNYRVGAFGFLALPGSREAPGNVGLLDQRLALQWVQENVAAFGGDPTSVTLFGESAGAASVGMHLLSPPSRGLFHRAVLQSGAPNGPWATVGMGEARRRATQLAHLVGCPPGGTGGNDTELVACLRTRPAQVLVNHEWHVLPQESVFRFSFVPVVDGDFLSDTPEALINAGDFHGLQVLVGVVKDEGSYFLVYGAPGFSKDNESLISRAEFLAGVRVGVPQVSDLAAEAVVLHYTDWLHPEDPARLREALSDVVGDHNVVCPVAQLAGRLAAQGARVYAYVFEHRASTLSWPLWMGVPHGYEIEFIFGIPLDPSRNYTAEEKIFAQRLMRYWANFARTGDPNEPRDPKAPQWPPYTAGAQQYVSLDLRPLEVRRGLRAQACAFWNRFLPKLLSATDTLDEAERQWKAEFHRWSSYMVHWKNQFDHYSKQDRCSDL
Chain of Cytochrome P450 3A4 (Homo sapiens) (P08684 whole entry, looked up): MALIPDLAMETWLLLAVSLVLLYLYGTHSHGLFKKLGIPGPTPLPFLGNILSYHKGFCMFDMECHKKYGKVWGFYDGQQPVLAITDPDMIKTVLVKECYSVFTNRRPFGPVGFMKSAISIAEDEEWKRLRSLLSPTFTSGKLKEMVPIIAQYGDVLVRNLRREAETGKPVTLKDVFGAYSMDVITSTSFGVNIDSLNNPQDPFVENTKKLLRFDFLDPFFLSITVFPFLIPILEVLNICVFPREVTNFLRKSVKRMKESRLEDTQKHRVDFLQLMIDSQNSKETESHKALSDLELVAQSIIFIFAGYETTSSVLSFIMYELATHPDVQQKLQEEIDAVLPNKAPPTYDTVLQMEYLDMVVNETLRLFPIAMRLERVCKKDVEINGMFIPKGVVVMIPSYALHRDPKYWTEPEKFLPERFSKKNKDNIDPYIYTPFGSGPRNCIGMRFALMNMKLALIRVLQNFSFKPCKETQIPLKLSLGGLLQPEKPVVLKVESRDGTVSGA
Chain of Thyrotropin-releasing hormone receptor (Homo sapiens) (P34981 whole entry, looked up): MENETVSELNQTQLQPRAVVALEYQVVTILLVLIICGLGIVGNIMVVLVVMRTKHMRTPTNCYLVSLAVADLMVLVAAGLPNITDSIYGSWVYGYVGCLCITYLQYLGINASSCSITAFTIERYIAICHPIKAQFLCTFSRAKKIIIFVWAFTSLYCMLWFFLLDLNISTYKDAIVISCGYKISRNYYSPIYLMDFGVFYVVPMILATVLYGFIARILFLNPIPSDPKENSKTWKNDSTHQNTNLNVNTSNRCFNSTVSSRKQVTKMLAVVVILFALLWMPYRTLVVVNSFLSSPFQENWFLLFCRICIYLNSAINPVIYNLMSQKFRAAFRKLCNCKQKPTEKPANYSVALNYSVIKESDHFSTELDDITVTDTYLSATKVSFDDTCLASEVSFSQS
Chain of Voltage-gated inwardly rectifying potassium channel KCNH2 (Homo sapiens) (Q12809 whole entry, looked up): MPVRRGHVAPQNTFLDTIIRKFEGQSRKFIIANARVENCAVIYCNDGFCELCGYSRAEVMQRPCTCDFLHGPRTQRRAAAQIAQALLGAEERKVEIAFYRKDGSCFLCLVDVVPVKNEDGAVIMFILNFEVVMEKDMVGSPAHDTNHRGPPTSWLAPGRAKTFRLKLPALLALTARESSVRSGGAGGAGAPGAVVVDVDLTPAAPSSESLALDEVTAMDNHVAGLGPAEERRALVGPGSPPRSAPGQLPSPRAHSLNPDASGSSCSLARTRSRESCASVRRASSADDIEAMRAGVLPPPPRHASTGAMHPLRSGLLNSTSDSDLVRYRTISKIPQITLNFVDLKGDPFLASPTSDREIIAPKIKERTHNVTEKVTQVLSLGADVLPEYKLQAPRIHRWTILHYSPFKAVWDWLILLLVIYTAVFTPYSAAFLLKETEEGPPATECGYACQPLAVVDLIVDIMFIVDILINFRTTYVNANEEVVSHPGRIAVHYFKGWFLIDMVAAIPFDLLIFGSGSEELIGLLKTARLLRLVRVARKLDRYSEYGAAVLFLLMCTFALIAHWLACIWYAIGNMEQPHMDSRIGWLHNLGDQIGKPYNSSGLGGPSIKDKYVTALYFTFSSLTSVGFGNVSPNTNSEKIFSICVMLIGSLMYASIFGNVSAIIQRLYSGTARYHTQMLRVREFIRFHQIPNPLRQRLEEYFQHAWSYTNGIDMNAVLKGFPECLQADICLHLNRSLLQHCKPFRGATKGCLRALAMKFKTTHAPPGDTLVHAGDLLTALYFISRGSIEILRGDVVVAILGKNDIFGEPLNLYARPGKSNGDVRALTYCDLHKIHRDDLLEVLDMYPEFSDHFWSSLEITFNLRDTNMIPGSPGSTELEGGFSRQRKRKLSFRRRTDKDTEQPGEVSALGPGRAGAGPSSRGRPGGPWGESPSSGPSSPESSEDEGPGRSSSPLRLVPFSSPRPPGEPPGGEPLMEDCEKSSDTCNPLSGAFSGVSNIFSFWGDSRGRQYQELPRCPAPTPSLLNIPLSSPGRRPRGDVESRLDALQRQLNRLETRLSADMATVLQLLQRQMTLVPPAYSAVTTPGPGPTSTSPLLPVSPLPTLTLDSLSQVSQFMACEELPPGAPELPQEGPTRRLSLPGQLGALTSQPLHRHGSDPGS
Chain of Cytochrome P450 1A2 (Homo sapiens) (P05177 whole entry, looked up): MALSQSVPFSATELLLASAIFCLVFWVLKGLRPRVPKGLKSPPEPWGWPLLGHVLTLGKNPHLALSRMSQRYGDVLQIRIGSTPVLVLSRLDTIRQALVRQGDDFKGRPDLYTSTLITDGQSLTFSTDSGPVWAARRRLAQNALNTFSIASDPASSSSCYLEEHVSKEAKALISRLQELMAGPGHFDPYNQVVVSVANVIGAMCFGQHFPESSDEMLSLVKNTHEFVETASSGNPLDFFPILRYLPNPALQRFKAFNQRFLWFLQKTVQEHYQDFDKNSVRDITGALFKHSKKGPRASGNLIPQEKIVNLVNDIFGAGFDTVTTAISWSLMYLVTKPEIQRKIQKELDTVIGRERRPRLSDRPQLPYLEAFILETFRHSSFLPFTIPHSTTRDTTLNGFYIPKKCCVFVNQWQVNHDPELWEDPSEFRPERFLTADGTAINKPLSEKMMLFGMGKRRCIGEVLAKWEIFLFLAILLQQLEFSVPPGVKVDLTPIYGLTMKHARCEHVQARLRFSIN
Chain of Nuclear receptor subfamily 1 group I member 2 (Homo sapiens) (O75469 whole entry, looked up): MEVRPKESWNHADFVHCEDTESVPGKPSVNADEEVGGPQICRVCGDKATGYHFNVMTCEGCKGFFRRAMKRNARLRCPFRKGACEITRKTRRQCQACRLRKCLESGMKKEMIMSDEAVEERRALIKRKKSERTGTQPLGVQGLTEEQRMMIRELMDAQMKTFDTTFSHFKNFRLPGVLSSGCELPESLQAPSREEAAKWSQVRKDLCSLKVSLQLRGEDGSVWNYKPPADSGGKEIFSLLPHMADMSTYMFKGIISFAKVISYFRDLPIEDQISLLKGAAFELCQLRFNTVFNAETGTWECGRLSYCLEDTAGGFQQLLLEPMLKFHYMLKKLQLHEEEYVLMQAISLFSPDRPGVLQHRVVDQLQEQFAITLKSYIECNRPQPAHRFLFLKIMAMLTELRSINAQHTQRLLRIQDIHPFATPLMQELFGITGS
Chain of Nuclear receptor subfamily 1 group I member 2 (Rattus norvegicus) (Q9R1A7 whole entry, looked up): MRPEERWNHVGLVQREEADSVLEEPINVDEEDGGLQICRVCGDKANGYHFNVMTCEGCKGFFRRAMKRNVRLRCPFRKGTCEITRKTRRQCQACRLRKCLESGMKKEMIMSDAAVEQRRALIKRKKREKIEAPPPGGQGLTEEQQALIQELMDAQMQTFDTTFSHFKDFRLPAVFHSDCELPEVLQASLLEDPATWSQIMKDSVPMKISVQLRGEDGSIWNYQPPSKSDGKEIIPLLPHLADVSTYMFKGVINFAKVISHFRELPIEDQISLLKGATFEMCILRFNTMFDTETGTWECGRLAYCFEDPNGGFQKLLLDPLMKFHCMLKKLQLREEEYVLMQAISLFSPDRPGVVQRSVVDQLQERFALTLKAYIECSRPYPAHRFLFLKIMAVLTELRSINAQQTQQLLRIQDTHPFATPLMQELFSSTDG

Take `CCc1ccc(C2CCNCC2)cc1`: the outcome in assay [1] and in assay [3] was inactive. The Potency entry in assay [2], in assay [4], in assay [5], in [6], in assay [7] and in assay [8] was “inactive” in each case. Further, the Potency entry in assay [9], in [10], in [11], in [12], in assay [13] and in [14] was “inactive” each time.

As to `CNC(=O)O/N=C(/CSC)C(C)(C)C`, the result in assay [1], in [3] and in assay [15] was inactive. Besides, the Potency result in [2], in [4], in [5], in [17], in [11] and in assay [13] was “inactive” each time. For the same compound, the Potency entry in [14] is “inactive”. For the same compound, the Potency in assay [7] was 1.59 µM (active); in assay [16], 1 µM (active); in [8], 0.142 µM (active); in [9] it was 11.2 µM (active); in assay [10] it was 20 µM (active).

With `ClCC1CO1` (stereo not given), the compound was classed as inactive in [1], in assay [3] and in assay [15]. In addition, the Potency entry in assay [2], in assay [5], in assay [6], in [19], in [7] and in assay [16] was “inactive” each time. The Potency entry in assay [8], in [17], in assay [11], in [12], in assay [13] and in assay [14] was “inactive” in each case. The max activation in [18] was -3.74%. Moreover, the Potency in assay [10] is 24.3 µM (active).

As to `CCN(CC)CCOC(=O)C(O)(c1ccccc1)c1ccccc1`, the compound was classed as inactive in [1] and in assay [3]. Moreover, the Potency entry in assay [2], in assay [4], in [5], in assay [6], in [19] and in [7] was “inactive” in each case. For the same compound, the Potency result in assay [16], in assay [8], in assay [9], in assay [10] and in assay [12] was “inactive” each time. Further, the max activation in assay [18] is -2.47%. Besides, the Potency in assay [17] is 3.47 µM (active).

Take `CCSC(=O)Cl`: the result in assay [1] and in assay [3] was inactive. Besides, the Potency result in [2], in assay [4], in assay [5], in assay [6], in assay [7] and in assay [16] was “inactive” throughout. Also, the Potency result in [8], in assay [9], in [10], in assay [11], in assay [12] and in [13] was “inactive” each time. Also, in assay [14], the Potency result was “inactive”.

`O=C(Cl)C(Cl)Cl`: the compound was classed as inactive in assay [1] and in [3]. Moreover, the Potency entry in assay [2], in assay [4], in [5], in assay [6], in [7] and in [16] was “inactive” throughout. The Potency entry in assay [8], in assay [9], in assay [17], in [10], in assay [11] and in assay [13] was “inactive” in each case. Also, the Potency result in assay [14] is “inactive”.

Turning to `N[C@@H](Cc1ccc(Oc2cc(I)c(O)c(I)c2)c(I)c1)C(=O)O`, the compound was called inactive in assay [1], in assay [3] and in assay [15]. For the same compound, the Potency entry in assay [2], in assay [5], in assay [19], in [7], in assay [8] and in [10] was “inactive” in each case. The Potency entry in [12] and in [13] was “inactive” throughout. In addition, the max activation in [18] is -1.02%. The Potency is 14.1 µM (active) in [20] and 11 µM (active) in assay [11].
